# Experimental data as given in PubChem BioAssay (Tox21).
# Records with an inconclusive call do not appear. Unmarked numbers belong to inactive results. Calls come from the whole dose curve.
# Experiment: qHTS assay for small molecule agonists of the antioxidant response element (ARE) signaling pathway - cell viability counter screen (AID 743203); note: nearly all actives have a fitted effect of over 55% in size
# Conditions: ARE-bla HepG2 viability, CellTiter-Glo luminescence, 16 h; series mostly up to 73.3 µM; viability change, negative = cytotoxic: at the top concentration
# Text: National Center for Advancing Translational Sciences [NCATS]
# NIH Chemical Genomics Center [NCGC]
# U.S. Environmental Protection Agency [EPA]
# National Institutes of Environmental Health Sciences [NIEHS]
# National Toxicology Program [NTP]
# U.S. Food and Drug Administration [FDA]
# Oxidative stress has been implicated in the pathogenesis of a variety of diseases ranging from cancer to neurodegeneration. The antioxidant response element (ARE) signaling pathway plays an important role in the amelioration of oxidative stress. The CellSensor ARE-bla HepG2 cell line (Invitrogen) can be used for analyzing the Nrf2/antioxidant response signaling pathway. Nrf2 (NF-E2-related factor 2) and Nrf1 are transcription factors that bind to AREs and activate these genes. The CellSensor ARE-bla Hep G2 cell line contains a beta-lactamase reporter gene under control of the Antioxidant Response Element (ARE) stably integrated into HepG2 cells. The activation of the report gene under culture conditions can be detected by fluorescence intensity. This cell line has been used to screen the Tox21 10K compound library to identify agonists that induce oxidative stress. The cytotoxicity of the Tox21 compound library against the ARE-bla cell line was tested in parallel by measuring the cell viability using CellTiter-Glo assay (Promega, Madison, WI) in the same wells.
# Tox21 Assay Protocol Summary:
# ARE-bla HepG2 cells were dispensed at 2,000 cells/5 ul/well in 1536-well white wall/solid bottom plates using a Multidrop Combi (ThermoFisher Scientific, Waltham, MA) dispenser. After the assay plates were incubated at 37C/5% CO2 for 5 hrs, 23 nL of compounds dissolved in DMSO, positive controls or DMSO only was transferred to the assay plate by a pintool work station (Kalypsys, San Diego, CA). The plates were incubated at 37C/5% CO2 for 16 hrs, followed by addition of 4 ul/well of CellTiter-Glo reagent into the assay plates using a Flying Reagent Dispenser (Aurora Discovery, San Diego, CA). After 30 min incubation at room temperature, the luminescence intensity in the assay plates was measured using a ViewLux (PerkinElmer, Shelton, CT) plate reader.
# % is set by controls: 0 for no effect and ±100 for the full control effect.
row,SMILES,"viability change, negative = cytotoxic"
1,O=C(CCN1CCN(CCO)CC1)N1c2ccccc2Sc2ccc(C(F)(F)F)cc21,-8.6%
2,COc1ccc(S(=O)(=O)N2c3ccc(Cl)cc3[C@@](O)(c3ccccc3Cl)[C@H]2C(=O)N2CCC[C@@H]2C(N)=O)cc1OC,0.315%
3,CC(=O)CCCCn1c(=O)c2c(ncn2C)n(C)c1=O,1.11%
4,N[C@@H](CCC(=O)N[C@@H](CS)C(=O)NCC(=O)O)C(=O)O,6.61% [at 34.3 µM]
5,O=C(CCNNC(=O)c1ccncc1)NCc1ccccc1,0.389%
6,Cc1nc2n(c(=O)c1CCN1CCC(c3noc4cc(F)ccc34)CC1)CCC[C@H]2O,9.39% [at 34.3 µM]
7,c1ccc2c(c1)ccc1c3ccccc3ccc21,-2.6%
8,CCCC/C=C\CCCCCCCCCC=O,-16.7%
9,CCOC(=O)c1ccc(OC(=O)CCCCCN=C(N)N)cc1,-17.1%
10,CCOCCOC(=O)/C=C/c1ccc(OC)cc1,-6.81%
11,N[C@@H](CCC(=O)Nc1ccc([N+](=O)[O-])cc1)C(=O)O,19.2%
12,NNc1nnc(NN)c2ccccc12,-6.73%
13,O=C(OCC(COC(=O)c1cccnc1)(COC(=O)c1cccnc1)COC(=O)c1cccnc1)c1cccnc1,1.2%
14,C[C@@H]1O[C@@H](O[C@@H]2[C@@H](O)[C@H](OCCc3ccc(O)c(O)c3)O[C@H](CO[C@@H]3O[C@H](CO)[C@@H](O)[C@H](O)[C@H]3O)[C@H]2OC(=O)/C=C/c2ccc(O)c(O)c2)[C@H](O)[C@H](O)[C@H]1O,-2.08%
15,CCCCNc1ccc(C(=O)OCCN(C)C)cc1,12.2%
16,NS(=O)(=O)c1cc2c(cc1Cl)CN(C1CCCCC1)C2=O,11.2%
17,O=C1c2cccc3c2[C@H](CCC3)CN1[C@@H]1CN2CCC1CC2,-5.24%
18,BrCCCCCBr,-7.04% [at 94.8 µM]
19,CCc1ccc(C=O)cc1,7.55%
20,ClCCCl,5.52%

row,SMILES,"viability change, negative = cytotoxic"
1,C[Si](C)=O,-8.17% [at 8.36 µM]
2,CCCCCCCCC1CCC(=O)O1 (stereo not given),11.5%
3,C[C@@H](Oc1ccc(CNC(=O)c2cccnc2Oc2ccc3c(c2)OCO3)c(F)c1)C(=O)O,4.17%
4,CCCCCCCCCCl,9.36% [at 94.8 µM]
5,Cc1cccc(OCC(O)CNC(C)(C)C)c1C (stereo not given),-0.777%
6,CN(CCOc1ccc(NS(C)(=O)=O)cc1)CCc1ccc(NS(C)(=O)=O)cc1,2.05%
7,COc1nccnc1NS(=O)(=O)c1ccc(N)cc1,-1.71%
8,CCN(C)C(=O)Oc1cccc([C@H](C)N(C)C)c1,11.3%
9,CC(=O)c1sc(C)nc1C,-13.9%
10,NC(CO)C(=O)NNCc1ccc(O)c(O)c1O (stereo not given),-1.03%
11,O=C(NCC(O)CO)c1c(I)c(C(=O)NCC(O)CO)c(I)c(N(CCO)C(=O)CO)c1I (stereo not given),-12.8%
12,Oc1cn2c(n1)Nc1ccc(Cl)c(Cl)c1C2,0.71% [at 34.3 µM]
13,CC(C)=CCOC(=O)c1ccccc1,-19.9%
14,CCCCCCOc1ccccc1C(N)=O,-2.25%
15,CCCOC(=O)C(C)O (stereo not given),-3.56% [at 94.8 µM]
16,CC(COC(C)(C)C)OCCCO (stereo not given),-1.12%
17,CC(=O)Nc1ccc(S(=O)(=O)Nc2ccc([N+](=O)[O-])cc2)cc1,-4.15%
18,CNS(=O)(=O)CCc1ccc2[nH]cc(C3CCN(C)CC3)c2c1,-3.03%
19,COc1ccc(-c2cc(=O)c3c(O)cc(O[C@@H]4O[C@H](CO[C@@H]5O[C@@H](C)[C@H](O)[C@@H](O)[C@H]5O)[C@@H](O)[C@H](O)[C@H]4O)cc3o2)cc1O,12%
20,CC(CN)CC(C)(C)CCN (stereo not given),9.75% [at 94.8 µM]
